Most compounds without a hit are left out; they make up all but 19% or so of the library.
HT1080 IDH1KD tx: kills HT-1080 cells with IDH1 knockdown; hit rate 2% among 360,000; HT-1080 IDH1 knockdown viability, ATP luminescence, 48 h; Potency, µM (series often up to 46.1 µM), most hits filed as cytotoxic
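Assay cells: HT-1080 with IDH1 knockdown, 750 per well, RPMI/5% FBS. Exposure: 48 h at 37 °C following 2 h pre-incubation. Read: CellTiter-Glo luminescence; fitted concentration-response, curve class assigned.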
TDP1 cell CPT: growth inhibition of DT40 Tdp1-/-;hTDP1 cells with camptothecin (screen for TDP1 inhibitors). Potency, µM (top dose mostly 46.2 µM), usual class: inhibitors. hit rate 12% among 420,000. chicken DT40 Tdp1-/-;hTDP1 cells + 20 nM CPT, ATP luminescence, 48 h. AID 686979; note: nearly all actives have a fitted effect of over 55% in size
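Cell growth measured by CellTiter-Glo luminescence after a minimum 48 h, 37 C compound exposure with 20 nM CPT in Tdp1-knockout DT40 cells stably expressing hTDP1, seeded 400/well; qHTS titration format.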
HT1080NT lethal: kills 2HG-producing HT-1080-NT fibrosarcoma cells; hit rate 1.6% among 360,000; HT-1080-NT fibrosarcoma viability, CellTiter-Glo ATP luminescence, 48 h; Potency, µM (titrated, usually from 46.1 µM), usual class: cytotoxic; AID 686970;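 note: NT is the 2HG producing partner of a matched IDH1 knockdown line; nearly all actives have a fitted effect of over 55% in size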
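Compounds were tested in concentration-response format on HT-1080-NT cells for 48 hours at 37 degrees C. Cell viability came from CellTiter-Glo luminescence; curves were classified by r2, response magnitude and activity.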
IL-1B inflam inh: inflammasome signaling inhibition, IL-1 beta readout. activity change, % at 57.5 µM. hit rate 4.7% among 360,000. THP-1 LPS/ATP IL-1B secretion, AlphaLISA, 16 h; active compounds read low; in the data active = activity change below about -50%; inconclusive = mostly about -30% to -49%
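Secreted IL-1B measured by AlphaLISA bead assay after 16 h compound exposure of THP-1 cells; compounds (final up to 57.5 uM) added 1 h before LPS (250 ng/mL) and ATP (1.25 mM) stimulation; lower signal means less secretion.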
TDP1 cell noCPT: qHTS for Inhibitors of human tyrosyl-DNA phosphodiesterase 1 (TDP1): qHTS in cells in absence of CPT | DT40 Tdp1-/- hTDP1 cells, no CPT, ATP luminescence, 48 h | Potency, µM (top dose mostly 46.2 µM), most hits filed as inhibitors | hit rate 15% among 420,000 | AID 686978, 2013; note: nearly all actives have a fitted effect of over 55% in size
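DT40 Tdp1-/-;hTDP1 cells, no CPT (DMSO vehicle only), 400 cells/well; compounds pin-transferred; ≥48 hr, 37 °C; CellTiter-Glo 30 min RT dark, luminescence read.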
Of the large screens only hits and unclear results are named; the others gave an inactive call. Unless noted, calls come from the whole dose curve; as a rule, active = well fitted curve in the direction sought with a large enough effect; inconclusive = small, poorly fitted or top-dose-only effect, or another doubt; inactive = no such curve, though single readings can be large; an effect the other way counts as inactive or inconclusive.

O=C(Nc1ccc2c(c1)C(=O)NC2=O)c1cccc(C(F)(F)F)c1	none
CCOC(=O)C1CCN(C(=O)CCc2c(C)nc3cc(-c4ccccc4)nn3c2C)CC1	TDP1 cell CPT inconclusive
O=C1C2CC=CCC2C(=O)N1c1ccc(N2CCN(c3ccccn3)CC2)c([N+](=O)[O-])c1 (stereo not drawn)	TDP1 cell CPT inconclusive, HT1080NT lethal inconclusive, TDP1 cell noCPT 16.4µM
C=CCN(CC=C)C(=O)COn1nnc2ccc(S(=O)(=O)N3CCOCC3)cc21	none
COc1ccc([N+](=O)[O-])cc1NC(=S)NC(C)=O	TDP1 cell CPT inconclusive, TDP1 cell noCPT inconclusive
CN(C)c1ccc(-c2ccnc3c2CC(C)(C(=O)NCc2cccc(Cl)c2)O3)cc1 (stereo not drawn)	HT1080 IDH1KD tx inconclusive, TDP1 cell CPT 23µM, HT1080NT lethal inconclusive, IL-1B inflam inh inconclusive, TDP1 cell noCPT 21µM
Cc1cc(CNC(=O)COc2ccc(F)cc2Cl)cc(C)c1O	IL-1B inflam inh -88
Cc1onc(-c2ccccc2Cl)c1C(=O)Oc1ccc(Cl)cc1Cl	TDP1 cell CPT 16µM, TDP1 cell noCPT 21µM (no result: HT1080 IDH1KD tx, HT1080NT lethal, IL-1B inflam inh)
COCCNc1nc2cc(-c3ccc(C)cc3)sc2c(=O)n1C	TDP1 cell CPT inconclusive, TDP1 cell noCPT inconclusive
O=C(Nc1ccc(Cl)cc1Cl)c1cc2ccccc2o1	none
Cc1ccc(NC(=O)CN(C)S(=O)(=O)c2cnc[nH]2)cc1	none (no result: HT1080 IDH1KD tx, HT1080NT lethal, IL-1B inflam inh)
CCc1ccc(OCC(=O)Nc2ccc3[nH]ncc3c2)cc1	TDP1 cell CPT inconclusive
Cc1cc(C)c(C)c(S(=O)(=O)Nc2ccc3cn[nH]c3c2)c1C	TDP1 cell CPT inconclusive, TDP1 cell noCPT 20.6µM
COC(=O)C(c1cc(OC)c(O)c(OC)c1)(N1CCNC(C)C1)C(F)(F)F (stereo not drawn)	none
COc1ccc(CC(=O)NCC(=O)Nc2ccccc2Br)cc1	HT1080 IDH1KD tx inconclusive
Brc1ccc(CSc2ncn[nH]2)cc1	none
COc1ccc(CCNC(=O)CSc2nnnn2-c2cccc(C(C)=O)c2)cc1OC	none (no result: HT1080 IDH1KD tx, HT1080NT lethal, IL-1B inflam inh)
COc1ccc2[nH]cc(CCNc3ncnc4ccc(-c5ccc6c(c5)OCO6)cc34)c2c1	TDP1 cell CPT inconclusive, TDP1 cell noCPT 16.4µM (no result: HT1080 IDH1KD tx, HT1080NT lethal, IL-1B inflam inh)
CNC(=O)c1cc2c(s1)-c1ccccc1CC2	none
Cc1ccc(Nc2nc(CSc3n[nH]c(N)n3)cs2)cc1	none
O=S(=O)(Nc1ccc(O)c2ccccc12)c1ccc(F)cc1	TDP1 cell CPT 11.6µM, TDP1 cell noCPT 9.2µM
CC(C)COc1cccc(C(=O)N(C)CC(=O)Nc2cccc3ccccc23)c1	TDP1 cell CPT 18.4µM, TDP1 cell noCPT 18.4µM
Cc1ccc(NC(=O)c2cnn(-c3ccccc3)c2C)c(C)c1	TDP1 cell CPT inconclusive, IL-1B inflam inh -67, TDP1 cell noCPT inconclusive
CCOc1ccccc1NC(=O)CCc1c(C)nn(-c2ccc(N3CCCCC3)nn2)c1C	TDP1 cell CPT 23.1µM, TDP1 cell noCPT 16.4µM
O=C(Nc1cccc(Cl)c1Cl)C1CC(=O)N(c2ccc(Br)cc2)C1 (stereo not drawn)	HT1080 IDH1KD tx inconclusive, HT1080NT lethal inconclusive
CCN(CC)C(=O)c1ccc(COc2ccccc2Cl)cc1	TDP1 cell CPT inconclusive, IL-1B inflam inh -58.8, TDP1 cell noCPT inconclusive
Cc1ccc(S(=O)(=O)N2CCCN(S(=O)(=O)c3ccc4c(c3)OCCO4)CC2)cc1	TDP1 cell CPT 11.2µM, TDP1 cell noCPT 11.2µM
CO[C@H]1[C@H](NC(=O)c2ccsc2)c2ccccc2C12CCN(Cc1cnn(C)c1C)CC2	none (no result: HT1080 IDH1KD tx, HT1080NT lethal, IL-1B inflam inh)
NC(=O)c1ccccc1NC(=O)C(c1ccccc1)c1ccccc1	TDP1 cell CPT inconclusive, TDP1 cell noCPT 29µM
NC(=O)c1ccc(Cn2c(C(=O)c3cc(Cl)c(N)c(Cl)c3)c3ccccc3[n+]2[O-])cc1	HT1080 IDH1KD tx 11.6µM, TDP1 cell CPT inconclusive, HT1080NT lethal 16.4µM, TDP1 cell noCPT inconclusive
Cc1cccc(NNC(N)=S)c1	TDP1 cell CPT inconclusive, TDP1 cell noCPT inconclusive
CC1CC(C)CN(C(=O)c2cc(-c3ccncc3)nc3ccccc23)C1 (stereo not drawn)	TDP1 cell CPT inconclusive, TDP1 cell noCPT inconclusive
COc1ccccc1OCCOCCOc1c(C)cc(C)cc1Br	TDP1 cell CPT inconclusive, TDP1 cell noCPT 23µM
CCN1CCc2c(sc(NC(=O)c3ccc(S(=O)(=O)N(C)c4ccccc4)cc3)c2C(=O)NC)C1	TDP1 cell CPT 16µM, TDP1 cell noCPT 21µM
O=C(CC[C@H]1O[C@@H](n2ccc(=O)[nH]c2=O)[C@H](O)[C@@H]1O)N[C@H](Cc1ccccc1)C(=O)NCC1CCCCC1	HT1080NT lethal inconclusive
COc1ccc(-c2cn(Cc3ccc4ccccc4c3)nn2)cc1	TDP1 cell CPT inconclusive
CN(c1cccc(NC(=O)c2ccc(Cl)c(S(=O)(=O)N3CCOCC3)c2)c1)S(C)(=O)=O	TDP1 cell CPT inconclusive, TDP1 cell noCPT 12µM
Cn1c(=S)c2[nH]c(SCCN)nc2n(C)c1=O	TDP1 cell CPT 5.8µM, TDP1 cell noCPT 5.8µM
O=[N+]([O-])c1ccc(/C=C/C2=NN(c3ccccc3)C(c3ccco3)C2)o1 (stereo not drawn)	HT1080 IDH1KD tx inconclusive, TDP1 cell CPT inconclusive, TDP1 cell noCPT inconclusive
CCN(CC)C(=O)N1c2ccccc2CC(N(CC)CC)c2ccccc21 (stereo not drawn)	TDP1 cell CPT 7.3µM, TDP1 cell noCPT 5.8µM
O=C(Nc1nc2cc3c(cc2s1)OCO3)C1CC1	TDP1 cell CPT 4.1µM, TDP1 cell noCPT 3.7µM
CC(C)(C)S(=O)N1Cc2cn(Cc3ccccc3)c(=O)cc2[C@@H]1CCO (stereo partly drawn)	none
Cc1nc2c(-c3ccc(F)cc3)c(C)nn2c(C)c1CCC(=O)Nc1ccccc1	TDP1 cell CPT inconclusive, TDP1 cell noCPT inconclusive
CCOc1ccc(CCNC(=O)c2cc3n(n2)CCCN(Cc2ccc(C)cc2)C3=O)cc1OCC	TDP1 cell CPT 9.2µM, TDP1 cell noCPT 15µM (no result: HT1080 IDH1KD tx, HT1080NT lethal, IL-1B inflam inh)
CC(C)CN(C(=O)CSc1nc(-c2ccccc2)cn1N)c1c(N)n(Cc2ccccc2)c(=O)[nH]c1=O	none
CC(=O)c1cccc(NC(=O)C2CCCN(S(=O)(=O)c3ccc(F)cc3)C2)c1 (stereo not drawn)	TDP1 cell CPT inconclusive, TDP1 cell noCPT inconclusive

Bioassay records (PubChem BioAssay)
